An excerpt weighted towards active compounds, which were near 2.9% of everything screened.
ADAM17 inh: inhibitors of human ADAM17 | recombinant ADAM17, EDANS/DABCYL FRET peptide cleavage | 370,000 compounds, 0.83% hits | inhibition, % at 6.95 µM | P78536;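 active = inhibition above the mean of compounds lying between control limits plus 3 SD, set per campaign, cut at about 8.5% in these data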;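 note: 0% = DMSO-only wells as the low control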
PLCg1 inh: inhibitors of human phospholipase C gamma1; P19174; 370,000 compounds, 0.84% hits; purified PLC-gamma1, fluorogenic substrate, fluorescence; inhibition, % at 12.2 µM; in the data active = inhibition above about 9.5%
PLC-beta3 inh: PLC-beta3 (human) inhibition, primary screen; 370,000 compounds, 0.18% hits; Purified PLC-beta3, fluorogenic substrate, fluorescence; Q01970; inhibition, % at 12.2 µM; in the data active = inhibition above about 11%;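 note: 0% = median of compound wells on plate and 100% = full blocker control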
proKLK7 act: activates the human kallikrein-7 zymogen | purified proKLK7, EDANS-DABCYL substrate fluorescence; 100% is mature enzyme control, 0% vehicle | activation, % at 7 µM | 370,000 compounds, 0.9% hits;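 active = activation above the mean of all tested compounds plus 3 SD, computed per campaign excluding outliers beyond control limits, cut at about 13% in these data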
Target sequence (P49862 whole entry, looked up): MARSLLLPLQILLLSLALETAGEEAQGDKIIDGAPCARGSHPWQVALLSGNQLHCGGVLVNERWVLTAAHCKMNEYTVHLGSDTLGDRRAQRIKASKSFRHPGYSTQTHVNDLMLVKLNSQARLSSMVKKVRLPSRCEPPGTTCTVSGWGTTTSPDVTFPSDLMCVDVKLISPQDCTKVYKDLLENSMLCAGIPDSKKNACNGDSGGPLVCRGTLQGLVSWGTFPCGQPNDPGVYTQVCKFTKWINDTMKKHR
ADAM10 inh: ADAM10 inhibition, QFRET primary screen. recombinant ADAM10, EDANS/DABCYL FRET peptide cleavage, 3 h. inhibition, % at 7 µM. 370,000 compounds, 0.62% hits. AID 720582;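 active = inhibition above a per-campaign cutoff equal to the mean of compounds falling between control-based bounds plus 3 SD, cut at about 20% in these data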;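 note: 0% = DMSO wells while the 100% control is not disclosed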
ADAM10 ctr: inhibits human ADAM10 in ADAM17 exosite counter-screen | recombinant ADAM10, EDANS/DABCYL FRET peptide cleavage, 3 h | inhibition, % at 6.95 µM | 2,900 compounds, 47% hits | shares compounds with ADAM17 inh;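 active = mean inhibition over the triplicate runs exceeds the activity threshold set in the earlier primary screen, cut at about 20% in these data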;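 note: 0% = DMSO wells and 100% = marimastat wells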
ADAM17 confirm: confirmation of inhibitors of human ADAM17; inhibition, % at 6.95 µM; AID 743257; recombinant ADAM17, EDANS/DABCYL QFRET peptide cleavage; 2,900 compounds, 65% hits; shares compounds with ADAM17 inh;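 active = mean inhibition across replicates above the hit cutoff set in the primary screen, cut at about 8.5% in these data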;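 note: 0% = DMSO wells and 100% = marimastat wells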
An asterisk follows results filed as active; i = inactive; x = not tested or not shown.

SMILES	ADAM17 inh	PLCg1 inh	PLC-beta3 inh	proKLK7 act	ADAM10 inh	ADAM10 ctr	ADAM17 confirm
O=C(O)c1cnccn1	-4	2	-1	0	4	x	x
C=CCNc1nc(Nc2ccc(OC)c(OC)c2)c2sc(-c3ccccc3)cc2n1	2	-42	-60	-5	-8	x	x
C[C@H](CO)N1C[C@H](C)[C@@H](CN(C)S(=O)(=O)c2cccs2)Oc2ccc(NC(=O)Nc3ccc(C(F)(F)F)cc3)cc2C1=O	8.7*	4	1	1	29*	40*	23*
COc1ccc(OC)c(Nc2ccc(Nc3cc(OC)ccc3OC)nn2)c1	18*	9	6	1	14	10	9
O=C(/C=C/c1ccc(S(=O)(=O)NCc2ccco2)cc1)NCc1ccccc1Cl	9.9*	0	4	0	17	0	4
CC(C)(C)S(=O)N1Cc2cc(C(=O)NCc3ccc4c(c3)OCO4)nc(-c3cccc(-c4cc5ccccc5o4)c3)c2[C@@H]1CCO (stereo not given in full)	3	-7	-10	0	-2	x	x
Cc1ccc(C2=C(O)C(=O)C(c3ccc(C)cc3)=C(O)C2=O)cc1	-1	-7	-4	-1	-5	x	x
COc1ccccc1C(C#N)N1N=C(C)CC1(C)C (stereo not given)	-2	-1	2	0	-1	x	x
CCc1ccc(C(=O)/C=C2\Sc3ccccc3NC2=O)cc1	8.8*	1	0	0	16	11	11*
Cc1c(Cl)c([N+](=O)[O-])nn1CC(=O)NC12CC3CC(CC(C3)C1)C2	11*	8	8	1	16	-5	2
COc1ccc(NC(=O)COC(=O)c2c3c(nc4ccccc24)CCCC3)cc1	3	0	1	0	19	x	x
O=C(CSc1nc2ccccc2[nH]1)N1c2ccccc2Sc2ccccc21	12*	2	2	1	10	24*	14*
CC(=O)Nc1ccc(OCC(=O)c2ccc(C)cc2C)cc1	9.6*	1	-1	0	8	9	4
COc1c(C(CC(C)C)OC(C)=O)ccc2c1C(=O)OCc1cc(C)cc(O)c1O2 (stereo not given)	12*	6	5	1	19	27*	16*
COCCCN1C(=O)[C@H](CC(=O)NCC2CCCCC2)[C@]2(C(=O)OC)CCCCC=C12	-3	0	0	0	0	x	x
CC1Oc2ccc(C#N)cc2N(Cc2ccccc2OC(F)(F)F)C1=O (stereo not given)	0	-1	0	0	5	x	x
Cc1cc(NC(=O)CSCC(=O)N(c2cccc(Cl)c2)C(C(=O)NC2CCCCC2)c2ccc(O)c(O)c2)no1 (stereo not given)	9.5*	8	5	0	8	-2	5
O=C(NCC1CCCO1)c1csc2c1CCCC2 (stereo not given)	0	5	5	0	3	x	x
COc1cc(F)ccc1Oc1cccc2c1S(=O)(=O)N([C@H](C)c1ccccc1)C[C@@H](COCc1ccccc1)O2	-1	0	4	0	-2	x	x
COC(=O)c1ccc(CNC(=O)c2ccc(NS(=O)(=O)c3ccc4[nH]c(=O)[nH]c4c3)cc2)cc1	1	-1	-6	0	-1	x	x
COC(=O)c1ccc(CNC(=O)COC(=O)C23CC4CC(CC(C4)C2)C3)cc1	8.7*	3	4	0	10	9	3
CCN(CC)CCN1CCN(c2cncc(-c3ccc4ccccc4c3)n2)CC1	-24	-50	-53	0	-107	x	x
CC(NC(=O)CNC(=S)N(Cc1ccccc1)Cc1cccnc1)c1ccccc1 (stereo not given)	-6	1	-3	-1	0	x	x
C#CCN(C[C@@H]1[C@@H](OC(=O)Nc2cccs2)[C@@H](OC(=O)Nc2cccs2)Cn2c(=O)n(CCCCCC)c(=O)n21)S(=O)(=O)c1ccc(C)cc1	11*	0	-1	1	18	20	10*
O=C(NC(NC(=S)Nc1c(Cl)cccc1Cl)C(Cl)(Cl)Cl)OCc1ccccc1 (stereo not given)	12*	0	-2	0	14	33*	16*
SMILES	ADAM17 inh	PLCg1 inh	PLC-beta3 inh	proKLK7 act	ADAM10 inh	ADAM10 ctr	ADAM17 confirm
O=C(CCC(=O)OCC(=O)c1ccccc1)Nc1cccc2cccnc12	8.7*	6	2	0	18	0	1
CCOc1ccccc1N1CCN(C(=O)c2ccc(OCC(=O)N3CCOCC3)c(OC)c2)CC1	-1	-1	-4	0	-5	x	x
C[C@H](CO)N1C[C@H](C)[C@@H](CN(C)S(=O)(=O)c2ccc(F)cc2)Oc2ccc(NC(=O)Nc3ccc(C(F)(F)F)cc3)cc2C1=O	9.0*	3	1	0	26*	37*	19*
COc1ccc(-c2csc(NC(=O)C3COc4ccccc4O3)n2)cc1OC (stereo not given)	8.9*	4	-1	0	11	15	10*
COc1ccc(C(=O)Nn2c(SCc3cccc([N+](=O)[O-])c3)nc3ccccc3c2=O)cc1	2	1	1	0	9	x	x
CCCCCN1CC(O)=C(c2nc3ccccc3[nH]2)C1=N	10*	2	5	0	11	12	8
COc1cccc(C#CC2=CC(=O)C[C@H](c3ccc(F)cc3)C2)c1	-3	-2	-6	0	-1	x	x
C/C(CC(=O)Nc1ccc(Br)cc1)=N\NC(=O)Cc1csc(N)n1	-2	-1	-8	-1	3	x	x
Oc1ccccc1-c1cc(-c2ccccc2Cl)[nH]n1	9.5*	-3	-1	-1	14	24*	12*
CC1=C(C(=O)N(C)C)CC(CC(=O)NCCCCc2ccccc2)C(=O)N1Cc1ccc(C(C)(C)C)cc1 (stereo not given)	11*	6	-2	0	-2	26*	12*
N#CC1c2ccccc2C=CN1C(=O)c1ccccc1 (stereo not given)	-2	0	-3	0	1	x	x
O=C(O)Cc1csc2ccccc12	10.0*	6	9	0	9	-9	-4
COc1cccc(-c2cccc(-c3nc(C(=O)NCc4ccc5c(c4)OCO5)cc4c3[C@H](CCO)N(S(=O)C(C)(C)C)C4)c2)c1 (stereo not given in full)	19*	1	-2	1	16	13	10*

Screening results deposited in PubChem BioAssay by The Scripps Research Institute Molecular Screening Center.
